Our source for the outcome and AC50 values is PubChem BioAssay (EPA / NIEHS).

Several values for one entry are separate records, joined by “and”; a condition that tells them apart may be missing. Equal entries are not always repeated. The source holds several records for some structures; these can differ, active in one and inactive in another. Activity calls are given as the source filed them. Rule for the calls: active = hit-call score of the fitted dose curve at least 0.9, where 1 is the maximum; inactive = score below 0.9.

Read-out in assay [1]: Macrophage colony-stimulating factor (MCSF), CSF1 (gene 1435)
Put plainly: BSK_hDFCGF_MCSF: BioMAP Diversity Plus: hDFCGF Assay for Macrophage colony-stimulating factor (MCSF) Biomarker Activity (AID 2283060). As to conditions: primary human foreskin fibroblasts; actives raise or lower the signal. The gist of the method:
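Primary human foreskin fibroblasts dosed with chemical; 24 h later, M-CSF quantified by ELISA; curves fitted in both directions vs DMSO negative control.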

A short description of assay [2]: BSK_hDFCGF_SRB: Viability Assessment in the BioMAP Diversity Plus: hDFCGF Assay (AID 2283061).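 Note: cells exposed to compound for 24 h before the read.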 The conditions noted are these: primary human foreskin fibroblasts. An outline of the steps: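 Readout is SRB absorbance at 560 nm, reflecting total protein in parallel cultures of human foreskin fibroblasts harvested 24 h after chemical dosing. Activity was fitted bidirectionally relative to DMSO.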

Read-out in assay [3]: TIMP metallopeptidase inhibitor 1 (TIMP1), TIMP1 (gene 7076)
The assay can be described thus: BSK_hDFCGF_TIMP1: BioMAP Diversity Plus: hDFCGF Assay for TIMP metallopeptidase inhibitor 1 (TIMP1) Biomarker Activity (AID 2283062). The conditions noted are these: primary human foreskin fibroblasts; actives raise or lower the signal. An outline of the steps: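 Human skin fibroblasts (primary), hDFCGF system; compound exposure 24 h; TIMP-1 by ELISA; bidirectional fit vs DMSO negative control; overt cytotoxicity by SRB in parallel wells.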

Read-out in assay [4]: Monokine induced gamma interferon (MIG), CXCL9 (gene 4283)
Put plainly: BSK_hDFCGF_MIG: BioMAP Diversity Plus: hDFCGF Assay for Monokine induced gamma interferon (MIG) Biomarker Activity (AID 2283063). As to conditions: primary human foreskin fibroblasts; actives raise or lower the signal. The gist of the method:
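Chemicals were added to primary human foreskin fibroblast cultures, which were sampled 24 h later. MIG levels were then quantified by ELISA and responses fitted in both directions relative to DMSO.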

Read-out in assay [5]: Matrix Metallopeptidase 1 (MMP1), MMP1 (gene 4312)
The assay can be described thus: BSK_hDFCGF_MMP1: BioMAP Diversity Plus: hDFCGF Assay for Matrix Metallopeptidase 1 (MMP1) Biomarker Activity (AID 2283064). The conditions noted are these: primary human foreskin fibroblasts; actives raise or lower the signal. An outline of the steps:
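Human foreskin fibroblasts exposed to chemical for 24 h; MMP1 detected by ELISA, with DMSO as baseline for bidirectional fitting.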

Read-out in assay [6]: Vascular cell adhesion molecule 1 (VCAM1), VCAM1 (gene 7412)
Put plainly: BSK_hDFCGF_VCAM1: BioMAP Diversity Plus: hDFCGF Assay for Vascular cell adhesion molecule 1 (VCAM1) Biomarker Activity (AID 2283065).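 For AC50: VCAM-1 protein level quantified by ELISA after 24 h chemical exposure.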 As to conditions: primary human foreskin fibroblasts; actives raise or lower the signal. The gist of the method:
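Human foreskin fibroblast primary cells, chemical exposure 24 h; VCAM-1 by ELISA; bidirectional fit, DMSO = negative control/baseline.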

Read-out in assay [7]: Plasminogen activator inhibitor-1 (PAI1), SERPINE1 (gene 5054)
The assay can be described thus: BSK_hDFCGF_PAI1: BioMAP Diversity Plus: hDFCGF Assay for Plasminogen activator inhibitor-1 (PAI1) Biomarker Activity (AID 2283066). The conditions noted are these: primary human foreskin fibroblasts; actives raise or lower the signal. An outline of the steps:
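Fibroblasts from human foreskin were treated with test chemical. After 24 h, PAI-1 was measured by ELISA. Activity was fitted in both directions relative to DMSO.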

Read-out in assay [8]: Intercellular Adhesion Molecule 1 (ICAM1), ICAM1 (gene 3383)
The assay can be described thus: BSK_KF3CT_ICAM1: BioMAP Diversity Plus: KF3CT Assay for Intercellular Adhesion Molecule 1 (ICAM1) Biomarker Activity (AID 2283067). As to conditions: primary human keratinocytes with fibroblasts; actives raise or lower the signal. An outline of the steps: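 ICAM-1 levels are measured by ELISA 24 h after dosing a primary human co-culture of keratinocytes and foreskin fibroblasts. Activity in either direction is fitted relative to DMSO vehicle.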

Read-out in assay [9]: Interferon-gamma inducible Protein 10 (IP10), CXCL10 (gene 3627)
Put plainly: BSK_KF3CT_IP10: BioMAP Diversity Plus: KF3CT Assay for Interferon-gamma inducible Protein 10 (IP10) Biomarker Activity (AID 2283068). As to conditions: primary human keratinocytes with fibroblasts; actives raise or lower the signal. The gist of the method:
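ELISA read-out of IP-10 after 24 h chemical dosing of human skin primary co-culture (keratinocytes, foreskin fibroblasts). Gain or loss of signal relative to DMSO, bidirectional curve fit.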

A short description of assay [10]: BSK_KF3CT_SRB: Viability Assessment in the BioMAP Diversity Plus: KF3CT Assay (AID 2283069).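 Note: read 24 h after compound addition; fitted for both signal gain and loss against DMSO baseline.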 As to conditions: primary human keratinocytes with fibroblasts. The gist of the method:
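Overt cytotoxicity is assessed as total protein by sulforhodamine B staining in parallel human skin co-cultures at 24 h after dosing. DMSO serves as negative control and baseline.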

Read-out in assay [11]: Interleukin-1 alpha (IL1a), IL1A (gene 3552)
The assay can be described thus: BSK_KF3CT_IL1a: BioMAP Diversity Plus: KF3CT Assay for Interleukin-1 alpha (IL1a) Biomarker Activity (AID 2283070). The conditions noted are these: primary human keratinocytes with fibroblasts; actives raise or lower the signal. An outline of the steps:
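Readout is IL-1a level by ELISA, compared bidirectionally with DMSO as baseline. Cells: human keratinocytes co-cultured with foreskin fibroblasts, harvested 24 h post-dose.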

Read-out in assay [12]: TIMP metallopeptidase inhibitor 2 (TIMP2), TIMP2 (gene 7077)
The assay can be described thus: BSK_KF3CT_TIMP2: BioMAP Diversity Plus: KF3CT Assay for TIMP metallopeptidase inhibitor 2 (TIMP2) Biomarker Activity (AID 2283071). As to conditions: primary human keratinocytes with fibroblasts; actives raise or lower the signal. The gist of the method: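 Chemicals were dosed onto human skin primary co-cultures of keratinocytes and foreskin fibroblasts, and TIMP-2 was measured by ELISA after 24 hours. Activity in either direction was fitted relative to DMSO.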

Read-out in assay [13]: Transforming growth factor beta 1 (TGFb1), TGFB1 (gene 7040)
Put plainly: BSK_KF3CT_TGFb1: BioMAP Diversity Plus: KF3CT Assay for Transforming growth factor beta 1 (TGFb1) Biomarker Activity (AID 2283072). As to conditions: primary human keratinocytes with fibroblasts; actives raise or lower the signal. An outline of the steps:
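KF3CT co-culture (keratinocytes + fibroblasts), 24 h exposure → TGF-b1 ELISA → bidirectional fit, DMSO = baseline. Parallel SRB total-protein staining (0.1% SRB, 10% TCA fixation, 560 nm) for cytotoxicity.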

Read-out in assay [14]: C-C motif chemokine 2 (Homo sapiens) (UniProt P13500)
Put plainly: BSK_KF3CT_MCP1: BioMAP Diversity Plus: KF3CT Assay for Monocyte Chemoattractant Protein 1 (MCP1/CCL2) Biomarker Activity (AID 2283073). As to conditions: primary human keratinocytes with fibroblasts; actives raise or lower the signal. An outline of the steps: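 ELISA readout of MCP-1 after 24 h chemical dosing of a human skin primary co-culture of keratinocytes and foreskin fibroblasts. Activity was fitted in both directions against DMSO.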

Read-out in assay [15]: Matrix Metallopeptidase 9 (MMP9), MMP9 (gene 4318)
Put plainly: BSK_KF3CT_MMP9: BioMAP Diversity Plus: KF3CT Assay for Matrix Metallopeptidase 9 (MMP9) Biomarker Activity (AID 2283074).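 For AC50: MMP9 protein level quantified by ELISA in the co-culture.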 As to conditions: primary human keratinocytes with fibroblasts; actives raise or lower the signal. An outline of the steps:
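Values come from bidirectional fitting relative to DMSO of MMP-9 levels, which were measured by ELISA. Measurements were taken 24 h after chemical dosing of a keratinocyte and foreskin fibroblast co-culture.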

Read-out in assay [16]: urokinase plasminogen activator (uPA), PLAU (gene 5328)
The assay can be described thus: BSK_KF3CT_uPA: BioMAP Diversity Plus: KF3CT Assay for urokinase plasminogen activator (uPA) Biomarker Activity (AID 2283075). The conditions noted are these: primary human keratinocytes with fibroblasts; actives raise or lower the signal. The gist of the method:
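Values derive from bidirectional fitting against DMSO controls. Keratinocyte/foreskin fibroblast co-cultures received chemical; 24 h later uPA was detected by ELISA, with SRB total-protein staining in parallel wells for overt cytotoxicity.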

Read-out in assay [17]: CD40, CD40 (gene 958)
The assay can be described thus: BSK_LPS_CD40: BioMAP Diversity Plus: LPS Assay for CD40 Biomarker Activity (AID 2283076). The conditions noted are these: primary human HUVEC with PBMC; actives raise or lower the signal. An outline of the steps:
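Cells were dosed, incubated 24 h, then assayed for CD40 by ELISA. Gain or loss of signal was analysed relative to DMSO controls. The culture paired human umbilical vein endothelium with peripheral blood mononuclear cells.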

Read-out in assay [18]: E-selectin (Homo sapiens) (UniProt P16581)
The assay can be described thus: BSK_LPS_Eselectin: BioMAP Diversity Plus: LPS Assay for Eselectin Biomarker Activity (AID 2283077). As to conditions: primary human HUVEC with PBMC; actives raise or lower the signal. The gist of the method: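 Primary human vascular co-culture (endothelium plus PBMC) was dosed with chemical, then E-selectin quantified by ELISA at 24 h. Endpoint values derive from bidirectional curve fitting relative to DMSO.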

Read-out in assay [19]: Interleukin-8 (IL8), CXCL8 (gene 3576)
Put plainly: BSK_LPS_IL8: BioMAP Diversity Plus: LPS Assay for Interleukin-8 (IL8) Biomarker Activity (AID 2283078). As to conditions: primary human HUVEC with PBMC; actives raise or lower the signal. The gist of the method: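 Readout is IL-8 by ELISA, taken 24 h after compounds were added to LPS-stimulated endothelial/PBMC co-cultures. Both increases and decreases relative to DMSO control were scored through bidirectional fitting.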

Assay [20] can be described thus: BSK_LPS_SRB: Viability Assessment in the BioMAP Diversity Plus: LPS Assay (AID 2283079).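 Note: total protein by sulforhodamine B absorbance as a cytotoxicity measure; measured one day after compound addition; fitted in both directions against DMSO so loss or gain of signal counts.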 As to conditions: primary human HUVEC with PBMC. The gist of the method: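 Readout is SRB absorbance at 560 nm (0.1% stain, TCA-fixed parallel cultures) as a total-protein cytotoxicity measure. Cells: primary human umbilical vein endothelium plus peripheral blood mononuclear cells, 24 h after chemical exposure; DMSO served as baseline.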

Sequence of E-selectin (Homo sapiens) (P16581 whole entry, looked up): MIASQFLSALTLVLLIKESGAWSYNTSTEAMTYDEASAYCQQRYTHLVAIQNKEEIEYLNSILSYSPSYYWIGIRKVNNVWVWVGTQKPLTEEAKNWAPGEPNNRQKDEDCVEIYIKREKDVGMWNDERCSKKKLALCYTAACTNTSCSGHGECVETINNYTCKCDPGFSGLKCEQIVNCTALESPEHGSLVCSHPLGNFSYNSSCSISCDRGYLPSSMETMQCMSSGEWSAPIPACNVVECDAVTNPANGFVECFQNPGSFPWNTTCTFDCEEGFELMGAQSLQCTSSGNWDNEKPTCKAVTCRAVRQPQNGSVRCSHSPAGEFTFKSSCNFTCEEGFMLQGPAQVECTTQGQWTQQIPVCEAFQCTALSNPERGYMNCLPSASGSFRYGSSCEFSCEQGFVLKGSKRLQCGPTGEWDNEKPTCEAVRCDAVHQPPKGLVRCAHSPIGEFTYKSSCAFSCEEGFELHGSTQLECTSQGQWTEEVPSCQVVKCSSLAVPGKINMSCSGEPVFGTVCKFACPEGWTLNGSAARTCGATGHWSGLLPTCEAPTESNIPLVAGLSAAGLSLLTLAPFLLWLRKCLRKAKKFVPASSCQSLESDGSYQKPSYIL

With `CCCCC(CC)C(=O)O` (stereo not drawn), the result in assay [1], in assay [2], in [3], in assay [4], in [5] and in assay [6] was inactive. In addition, the outcome in [7], in assay [8], in assay [9], in assay [10], in assay [11] and in [12] was inactive. The outcome in assay [13], in assay [14], in [15], in assay [16], in assay [17] and in assay [18] was inactive. For the same compound, the result in [19] and in assay [20] was inactive.

As a reminder, the AC50 is the midpoint of the concentration-response curve, whichever way the signal moves. For the compound `O=S(=O)(O)C(F)(F)C(F)(F)C(F)(F)C(F)(F)C(F)(F)C(F)(F)C(F)(F)C(F)(F)C(F)(F)C(F)(F)F`, the outcome in assay [1], in assay [3], in [4], in assay [5], in assay [6] and in assay [7] was inactive. Besides, the result in assay [9], in assay [10], in assay [11], in [12], in assay [14] and in assay [16] was inactive. The result in assay [20] was inactive. The AC50 in assay [2] was 8.49 µM (active) and 8.79 µM (active); in [3], 11.5 µM (active); in [6], 0.201 µM (active); in assay [8], 6.49 µM (active) and 3.75 µM (active); in [15], 11.9 µM (active) and 5.3 µM (active); in assay [17], 13.3 µM (active) and 16.5 µM (active). For the same compound, the AC50 is 24.7 µM (active) and 768 nM (active) in [18]; 23.4 µM (active) and 20.3 µM (active) in [19].

With `CC(=O)Nc1ccc(O)cc1`, the outcome in assay [1], in [2], in assay [3], in assay [4], in [5] and in assay [6] was inactive. In addition, the result in [7], in assay [8], in assay [9], in [10], in assay [11] and in assay [12] was inactive. Moreover, the outcome in assay [13], in assay [14], in assay [15], in assay [16], in [17] and in assay [18] was inactive. The result in assay [19] and in [20] was inactive.

For `CCCCCCCCCCCCOS(=O)(=O)O`, the AC50 was 30.9 µM (active) in assay [1]; 28 µM (active) in assay [2]; 32 µM (active) in [3]; 27.7 µM (active) in assay [4]; 32.7 µM (active) in assay [5]; 29.3 µM (active) in [6]. Further, the AC50 in assay [7] is 33.6 µM (active); in [9], 33.4 µM (active); in assay [10], 33.7 µM (active); in assay [11], 20 µM (active); in [12], 29.3 µM (active); in [13] it was 33.4 µM (active). The figures for the AC50 in [14] and in assay [16] were 20 µM (active) and 31.1 µM (active), respectively. In addition, the outcome in assay [8], in assay [17], in [18] and in [19] was inactive.

Take `C=COC(=O)C(C)(C)CCCCCC`: the AC50 in assay [1] was 35 µM (active); in [2], 37.5 µM (active); in assay [3], 28.5 µM (active); in [4], 35 µM (active); in [5], 3.97 µM (active); in assay [6], 30.2 µM (active). The AC50 was 30.3 µM (active) in [7]; 37.2 µM (active) in [8]; 34.7 µM (active) in assay [9]; 34.4 µM (active) in assay [10]; 30.9 µM (active) in [11]; 27.6 µM (active) in assay [12]. Further, the AC50 in assay [14] is 25.9 µM (active); in assay [16] it was 28 µM (active); in assay [17], 31.7 µM (active); in assay [18] it was 30.6 µM (active); in assay [19] it was 33.1 µM (active); in [20], 34.6 µM (active). Also, in assay [13], the result was inactive.
